Experimental data: PubChem BioAssay (NCI)
Compounds without any hit were thinned out: in the full panel of roughly 83,000, 20% have a hit.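 Interpretation: 100, growth as untreated; towards 0, rising growth inhibition; 0, no net growth; 0 to -100, cell death. Compounds scoring below 10 were considered active.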 A number with no mark means an inactive call. Calls of active or inactive are those of the source.

Legend:
Experiment in all cases: NCI-60 one-dose screen, 48 h (100 = growth as untreated, 0 = no growth, -100 = all killed)
[1] = tested on: NCI-H23 lung; conditions: 10 µM unless noted
[2] = tested on: NCI-H460 lung; conditions: 10 µM unless noted
[3] = tested on: 786-0 renal; conditions: 10 µM unless noted
[4] = tested on: DU-145 prostate; conditions: 10 µM unless noted
[5] = tested on: MDA-MB-231 breast; conditions: 10 µM unless noted
[6] = tested on: SF-268 CNS; conditions: 10 µM unless noted
[7] = tested on: SF-539 CNS; conditions: 10 µM unless noted
[8] = tested on: UACC-257 melanoma; conditions: 10 µM unless noted
[9] = tested on: HCT-15 colon; conditions: 10 µM
[10] = tested on: PC-3 prostate; conditions: 10 µM unless noted
[11] = tested on: SK-MEL-5 melanoma; conditions: 10 µM unless noted
[12] = tested on: LOX IMVI melanoma; conditions: 10 µM unless noted
[13] = tested on: SN12C renal; conditions: 10 µM unless noted
[14] = tested on: NCI/ADR-RES ovarian; conditions: 10 µM unless noted
[15] = tested on: SW-620 colon; conditions: 10 µM unless noted
[16] = tested on: HCT-116 colon; conditions: 10 µM unless noted
[17] = tested on: HCC-2998 colon; conditions: 10 µM unless noted
[18] = tested on: KM12 colon; conditions: 10 µM unless noted
[19] = tested on: SK-MEL-28 melanoma; conditions: 10 µM unless noted
[20] = tested on: MCF7 breast; conditions: 10 µM unless noted

Row | SMILES | growth [1] | growth [2] | growth [3] | growth [4] | growth [5] | growth [6] | growth [7] | growth [8] | growth [9] | growth [10] | growth [11] | growth [12] | growth [13] | growth [14] | growth [15] | growth [16] | growth [17] | growth [18] | growth [19] | growth [20]
1 | C/C1=C/C(=O)O[C@@H]2C[C@@H](CC[C@H](C)/C=C\C=C\CC1)O[C@@](OCCc1ccccc1)([C@@H]1CSC(=O)N1)C2 | 35.1% | 21.6% | 9.36% (active) | -2.11% (active) | 11.8% | -42.9% (active) | 9.84% (active) | -3.39% (active) | 46.3% | 18.3% | -21.2% (active) | 4.46% (active) | 39.1% | 48.4% | 59.3% | 33.5% | 55.9% | 58.2% | – | –
2 | C[C@]12C[C@H](O)[C@H]3[C@@H](CCC4=CC(=O)CC[C@@]43C)[C@@H]1CC[C@@H]2O | 103% | 108% | 107% | 112% | 103% | 105% | 99% | – | 100% | 95.3% | 100% | 96% | 101% | 104% | 107% | 101% | 95.3% | 105% | 106% | 103%
3 | CC1([N+](=O)[O-])COP(=O)(Nc2ccc(F)cc2)OC1 (stereo unspecified) | 96.4% | 106% | 102% | 106% | 118% | 99.7% | 103% | 101% | 104% | 95.5% | 98.2% | 84.2% | 111% | 102% | 102% | 99.4% | 99.5% | 95.8% | 116% | 100%
4 | COc1cc(C2CC(=O)Nc3nc(N)[se]c32)c(OC)c2c1OCO2 (stereo unspecified) | 99.7% | 23.9% | 105% | 103% | 96.3% | 107% | 91% | 116% | 101% | 51.6% | – | 104% | 97.3% | 109% | 110% | 65.7% | 121% | 70.3% | 104% | 94.1%
